Molecules are shown by their SMILES. About 83,000 compounds went through this panel and 20% of them were active in at least one assay; those are over-represented in the sample as a whole.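 Compound tested at a single concentration for 48 hours in 96-well plates; a percent growth value below 10 was scored as active.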 A number with no mark means an inactive call. The source made the active and inactive calls.

This experiment relates to RPMI-8226 leukemia. As to the kind of experiment: NCI-60 one-dose screen, 48 h (100 = growth as untreated, 0 = no growth, -100 = all killed). Particulars: 10 µM unless noted.
With `O=C(CN1CCN(c2cc3c(cc2F)c(=O)c(C(=O)O)cn3C2CC2)CC1)N/N=C/c1ccco1`, the growth is 101%.
Regarding `N#C/C(=C\C=C\c1ccc(-c2cc(Cl)ccc2Cl)o1)c1nc2ccccc2s1`, the growth was 96.5%.
Next, `CCn1cc(CNc2ccc(C(=O)Nc3cc4cc(OC)c(OC)cc4c(C)n3)cc2)cn1`: 34.7%.
As for `N#Cc1c(-c2ccccc2)nc(SCc2nnc(-c3ccc(Cl)cc3)o2)[nH]c1=O`, the growth was 95.6%.
The value for `O=P(O)(O)OCC1OC(n2cnc3c(NCc4ccco4)ncnc32)C(O)C1O` (centres undefined) was -23.6% (active).
The value for `CCN(CC)CCCN1C(=O)c2c(c(C)c3c(oc4ccc(O)cc43)c2C)C1=O` was -15.7% (active).
Next, `O=[N+]([O-])c1ccc(-c2cn3nc(-c4c[nH]c5ccccc45)sc3n2)cc1`: 93.1%.
On to `Cc1nc2ccccc2c(/C=C/c2ccccc2)c1C(=O)/C=C/c1ccccc1`, for which the growth was 8.21% (active).
For the compound `O=C1Nc2c(C(=O)O)cccc2/C1=N/c1n[nH]c(=S)s1`, the growth was 87.7%.
Next, `CC(=O)Oc1ccc(OC(C)=O)c2ccccc12`: 6.57% (active); `COC(=O)/C=C1/SC(=Nc2ccc([N+](=O)[O-])cc2)N(CCc2c[nH]c3ccc(O)cc23)C1=O`: 8.49% (active); `[2H]C([2H])([2H])Oc1ccc(F)cc1/C=C/C(=O)/C=C(/C=C/c1cc(F)ccc1OC([2H])([2H])[2H])OB(F)F`: 10.7%.
The value for `Nc1c(C(=O)Nc2cccc(Cl)c2)sc2nc3c(cc12)CCCC3` was 93.6%.
Next, `NS(=O)(=O)c1ccc(C(=O)NN2C(=O)c3c(Br)c(Br)c(Br)c(Br)c3C2=O)cc1`: 102%.

(Values after PubChem BioAssay (NCI).)
